Experimental findings from PubChem BioAssay are described below.

Calls of active or inactive are those of the source.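 The calls were made as follows: active = mean duplicate potentiation above the buffer control mean plus 5 SD of buffer wells; inactive = the rest.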

The target in this experiment is Potassium voltage-gated channel subfamily KQT member 2 (Rattus norvegicus) (UniProt O88943). Briefly: KCNQ2 thallium flux enhancement – KCNQ2-CHO-K1 cells, selectivity assay for KCNQ1 potentiator project (AID 493009).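 Also: assay conditions were tuned for KCNQ1 rather than KCNQ2 modulators; signal is max minus min fluorescence divided by baseline after thallium stimulus.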 The settings on record: FluxOR thallium flux fluorescence, at 10 µM; active compounds read high, scaled: buffer 0, activator control 100.
Chain of Potassium voltage-gated channel subfamily KQT member 2 (Rattus norvegicus) (O88943 whole entry, looked up): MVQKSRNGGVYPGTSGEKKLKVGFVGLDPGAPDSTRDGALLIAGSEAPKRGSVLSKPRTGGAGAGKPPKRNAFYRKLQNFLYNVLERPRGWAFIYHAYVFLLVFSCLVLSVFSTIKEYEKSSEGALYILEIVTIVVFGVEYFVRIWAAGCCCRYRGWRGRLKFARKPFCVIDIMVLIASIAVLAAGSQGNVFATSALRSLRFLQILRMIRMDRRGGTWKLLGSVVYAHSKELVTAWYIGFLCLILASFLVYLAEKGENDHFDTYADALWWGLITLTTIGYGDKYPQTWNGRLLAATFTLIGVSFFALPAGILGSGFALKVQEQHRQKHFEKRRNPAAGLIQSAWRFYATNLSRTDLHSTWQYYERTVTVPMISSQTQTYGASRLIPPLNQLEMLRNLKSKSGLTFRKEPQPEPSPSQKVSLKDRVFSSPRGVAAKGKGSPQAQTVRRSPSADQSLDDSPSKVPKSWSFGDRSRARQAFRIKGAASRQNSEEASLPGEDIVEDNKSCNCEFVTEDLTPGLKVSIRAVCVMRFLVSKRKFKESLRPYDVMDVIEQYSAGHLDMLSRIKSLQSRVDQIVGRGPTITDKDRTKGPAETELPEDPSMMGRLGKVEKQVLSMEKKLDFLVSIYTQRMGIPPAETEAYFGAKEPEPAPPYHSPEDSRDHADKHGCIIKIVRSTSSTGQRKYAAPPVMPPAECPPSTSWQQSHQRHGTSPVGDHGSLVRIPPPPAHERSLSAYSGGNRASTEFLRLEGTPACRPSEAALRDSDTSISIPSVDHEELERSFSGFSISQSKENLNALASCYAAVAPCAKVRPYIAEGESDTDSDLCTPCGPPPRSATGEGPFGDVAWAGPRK
For the compound `Cc1ccccc1NC(=O)C(=O)NNC(=O)COc1ccc2ccccc2c1`, the potentiation was 300% (active).

In the case of `CCOC(=O)c1c(NC(=O)C(C)N2CCN(C(=O)c3ccco3)CC2)sc2c1CCCC2` (centres undefined), the potentiation is 160% (active).

Regarding `CC(=O)N/C(=C/c1ccc2c(c1)OCO2)C(=O)O`, the result was inactive.

`CCOC(=O)C(=NCC1CCCO1)NNc1ccccc1Cl` (centres undefined): the outcome was inactive.

As for `CC(C)(C)NC(=O)C(=O)NNC(=O)c1cccc(Br)c1`, the potentiation was 229% (active).

`Cc1ccc(-c2c(C(=O)O)c3ccccc3[nH]c2=O)cc1`: the result was inactive.

With `O=C(NCCN1CCOCC1)[C@H](Cc1ccccc1)N1C(=O)c2ccccc2C1=O`, the potentiation is 155% (active).

Consider `Cc1ccc2c(c1)c(C)c(C)n2CC(O)CN1CCCCC1C` (centres undefined), for which the outcome was inactive.

On to `O=c1[nH]c2ccc(Cl)cc2c(-c2ccccc2)c1N1CCN(CCO)CC1`, for which the result was inactive.

For the compound `CCOC(=O)c1ccccc1N1C(=O)CSC1=S`, the result was inactive.

Consider `CCSc1nc2c(sc3ccccc32)c(=O)n1C(C)C`, for which the potentiation was 479% (active).

`O=C(CNC(=O)C(c1ccccc1)c1ccccc1)N/N=C/c1ccc(O)cc1O`: the outcome was inactive.

On to `Cc1cccc(OCC(=O)O/N=C(\N)c2ccc(Cl)cc2)c1`, for which the result was inactive.

As for `CC1Oc2ccccc2OC1(O)c1ccccn1` (centres undefined), the potentiation is 142% (active).

For `Cc1ccc(C)c(NC(=S)N(Cc2ccco2)C(C)c2cccs2)c1` (centres undefined), the result was inactive.

As for `O=C(NC(=S)Nc1cccnc1)c1cc2ccccc2o1`, the potentiation is 182% (active).

Turning to `CCOC(=O)c1sc2ncnc(NCc3ccco3)c2c1C`, the potentiation was 358% (active).

Turning to `O=c1oc2cc(OCCO)ccc2c2c1CCCC2`, the result was inactive.

Turning to `O=C(c1ccccc1)N1CCC(CC2CC(c3ccc(Cl)cc3)=NO2)(C(=O)NCC2CCCCC2)CC1` (centres undefined), the result was inactive.
